Several values for one entry are separate records, joined by “and”; a condition that tells them apart may be missing. Identical values can stand only once. Inconclusive results are not listed. Activity calls are given as the source filed them. Unless noted, calls follow the shape of the dose curve; as a rule, active = well fitted curve in the direction sought with a large enough effect; inconclusive = small, poorly fitted or top-dose-only effect, or another doubt; inactive = no such curve, though single readings can be large; an effect the other way counts as inactive or inconclusive.
Key:
[1] = qHTS Assay for Lipid Storage Modulators (AID 1519; calls by dose curve; as to activity change, negative = inhibition: % is scaled to controls: 0 for no effect and ±100 for the full control effect); conditions: Drosophila S3 cells, BODIPY lipid droplet/cell ratio, laser cytometry, cells loaded with oleic acid
Method in brief: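 Cells seeded at 5,000 per well were treated with compounds over a concentration series and loaded with oleic acid (400 uM, as added). Lipid droplet fluorescence (488 nm excitation, 500-530 nm channel) was read by laser-scanning cytometry and normalized to 20 uM Triacsin C.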

[2] = target: DNA repair nuclease/redox regulator APEX1 (Homo sapiens) (UniProt P27695); test: qHTS Validation Assay for Inhibitors of the Human Apurinic/apyrimidinic Endonuclease 1 (APE1) (AID 1705;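 also: TAMRA fluorescence gain over two minutes as APE1 cuts a quenched THF abasic duplex; % is scaled to controls: 0 for no effect and ±100 for the full control effect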); conditions: purified APE1 endonuclease activity, fluorescence, titration; series mostly up to 57.1 µM
Method in brief: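 Endonuclease activity of human APE1 is followed as dequenching when the enzyme incises a tetrahydrofuran abasic site in a short duplex labelled 5'-TAMRA/3'-BHQ-2 (50 nM final), after 15 min enzyme–compound preincubation at room temperature.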

[3] = Counterscreen for APE1 Inhibitors: Fluorescent Dye Displacement Validation Assay (AID 1707); conditions: fluorescent dye displacement from DNA; series mostly up to 57.1 µM;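 also: plate controls were ThO with dsDNA and no compound for no effect and ThO without dsDNA for full effect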
Method in brief: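 Endpoint fluorescence read at 480 nm excitation / 540 nm emission; DNA-binding compounds lower signal by displacing 250 nM Thiazole Orange from 50 nM dsDNA containing a tetrahydrofuran abasic site, Tris-HCl pH7.5 buffer with NaCl and MgCl2.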

[4] = target: Endonuclease 4 (Escherichia coli (strain K12)) (UniProt P0A6C1); test: Counterscreen for APE1 Inhibitors: qHTS Validation Assay for Inhibitors of Endonuclease IV (AID 1708); also: % is scaled to controls: 0 for no effect and ±100 for the full control effect; conditions: E. coli endonuclease IV, DNA cleavage fluorescence; series mostly up to 57.1 µM
Method in brief: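 Incision of a double-stranded 50 nM TAMRA/BHQ-2 abasic substrate was followed kinetically (525/598 nm, reads every 60 s) after 15 min enzyme–compound preincubation with 2 nM EndoIV in pH 7.5 Tris buffer with MgCl2, DTT and Tween-20; concentration-response format.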

[5] = qHTS for differential inhibitors of proliferation of Plasmodium falciparum line GB4 (AID 1816); conditions: Potency: Plasmodium falciparum GB4 proliferation inhibition; series mostly up to 28.7 µM;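 also: potency is read from the fitted curve at half-maximal effect; parasite growth measured after 72 h incubation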
[6] = qHTS for differential inhibitors of proliferation of Plasmodium falciparum line D10 (AID 1877); conditions: series mostly up to 28.7 µM;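 also: parasites grown with compound for 72 h before DNA staining; plate controls were vehicle wells for no effect and reference inhibitor wells for full effect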
[7] = qHTS for differential inhibitors of proliferation of Plasmodium falciparum line W2 (AID 1883); conditions: Potency: Plasmodium falciparum W2 proliferation inhibition; series mostly up to 28.7 µM;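 also: potency is read from the fitted curve at half-maximal effect; parasites grown with compound for 72 h before lysis and staining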
[8] = target: Ferritin light chain (Equus caballus) (UniProt P02791); test: qHTS Validation Assay for Identification of Novel General Anesthetics (AID 2323); conditions: horse apoferritin, anesthetic-site fluorescent probe displacement; series mostly up to 76.9 µM; also: % is scaled to controls: 0 for no effect and ±100 for the full control effect
Method in brief: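 Apoferritin from horse spleen (10 uM) was mixed with 1-aminoanthracene at 50% saturation in PBS, then compounds were added. After 10 min at room temperature, fluorescence was read (ex 380 nm, em 535 nm) and normalized to free-probe and complex controls.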

[9] = target: ATP-dependent DNA helicase Q1 (Homo sapiens) (UniProt P46063); test: qHTS Validation Assay for Inhibitors of RecQ-Like Dna Helicase 1 (RECQ1) (AID 2353); conditions: recombinant RECQ1 helicase DNA unwinding assay; series mostly up to 25.6 µM;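 also: plate controls were DMSO vehicle for no effect and enzyme-free control for full effect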
Method in brief: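 RECQ1T1 50 nM; forked duplex (20 bp + 30-nt ss tails) 200 nM, ATP 2 mM final; pH 8.0, 2 mM MgCl2, 2.5 ug/ml poly(dI-dC); 15 min compound preincubation; discontinuous kinetic read over 2 h at RT.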

[10] = target: RecQ-like DNA helicase BLM (Homo sapiens) (UniProt P54132); test: qHTS Validation Assay for Inhibitors of Bloom's syndrome helicase (BLM) (AID 2364); conditions: BLM helicase DNA unwinding, fluorescence, in vitro; series mostly up to 57.1 µM;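 also: plate controls were DMSO vehicle for no effect and enzyme-free control for full effect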
Method in brief: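 Forked 20-bp duplex substrate (200 nM, TAMRA/BHQ-2) plus 2 mM ATP added after 15 min compound preincubation with 50 nM enzyme, pH 8.0, poly(dI-dC) 2.5 ug/ml. Strand separation followed by fluorescence (525/598 nm) over 2 h, normalized to enzyme-free and DMSO controls.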

[11] = Cytometric Cell-Based qHTS for Inhibitors of the mTORC1 Signaling Pathway in MEF (Tsc2-/-, p53-/-) Cells (AID 2660); conditions: mTORC1 pathway cytometry; series mostly up to 38.3 µM; also: potency is read from the fitted curve at half-maximal effect;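 as to activity change, negative = inhibition: Tsc2 and p53 null MEFs carrying empty vector with compound for 24 h; percent of cells above a phospho-rpS6 to PI ratio cutoff in each well; plate controls were DMSO for no effect and rapamycin for full effect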
Method in brief: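 Cells are plated, treated with compound for 24 hrs at 37 degree Celsius, then fixed, blocked and immunostained for phospho-rpS6 Ser235/236. Propidium iodide counterstain follows. Per-well % positive cells is derived from the PI-normalized phospho-S6 signal.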

[12] = High Content Imaging Cell-Based qHTS for Inhibitors of the mTORC1 Signaling Pathway in MEF (Tsc2-/-, p53-/-) Cells (AID 2666); conditions: series mostly up to 38.3 µM;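 also: percent of cells scored positive for phospho-rpS6 Ser235/236 immunostaining by imaging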; also: potency is read from the fitted curve at half-maximal effect
Method in brief: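 Tsc2-/-, p53-/- MEFs (empty-vector stable) grown in DMEM + 10% FBS were exposed to compounds for 24 hrs at 37 degree Celsius, fixed, and stained with Alexa-488 anti-phospho-rpS6 Ser235/236 plus Hoechst. Imaging gave the percentage of positive cells per well.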

[13] = High Content Imaging Cell-Based qHTS for Inhibitors of the mTORC1 Signaling Pathway in MEF Cells (AID 2667); conditions: series mostly up to 38.3 µM; also: potency is read from the fitted curve at half-maximal effect;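 as to activity change, negative = inhibition: Tsc2-/- p53-/- MEFs stably re-expressing wild-type Tsc2 exposed 24 h; plate controls were DMSO wells for no effect and rapamycin control wells for full effect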
Method in brief: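 Tsc2-/-, p53-/- MEFs stably re-expressing WT Tsc2, grown in DMEM + 10% FBS, were treated with compounds for 24 hrs at 37 degree Celsius, fixed, and stained with Alexa-488 phospho-rpS6 Ser235/236 antibody plus Hoechst; results given as % positive cells.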

[14] = qHTS for differential inhibitors of proliferation of Plasmodium falciparum line 3D7 (AID 1876); also: potency is read from the fitted curve at half-maximal effect; conditions: P. falciparum 3D7 proliferation inhibition; series mostly up to 28.7 µM
[15] = qHTS for differential inhibitors of proliferation of Plasmodium falciparum line Dd2 (AID 1882); conditions: Potency: Plasmodium falciparum Dd2 proliferation inhibition; series mostly up to 28.7 µM;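 also: plate controls were DMSO vehicle for no effect and 0.29 µM artemisinin for full effect; nearly all actives have a fitted effect of over 65% in size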
Method in brief: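 SYBR Green DNA fluorescence (ex 485, em 535 nm) after overnight lysis quantifies parasite growth; compound exposure lasted 72 h at 37 C on infected red cells at 2.5% hematocrit, 0.3% parasitemia (final). Artemisinin 0.29 uM and vehicle wells define normalization.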

[16] = qHTS for differential inhibitors of proliferation of Plasmodium falciparum line HB3 (AID 1886); conditions: Potency: Plasmodium falciparum HB3 proliferation inhibition; series mostly up to 28.7 µM;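 also: parasites grown with compound for 72 h before SYBR Green readout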; also: potency is read from the fitted curve at half-maximal effect;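 as to activity change, negative = inhibition: plate controls were vehicle for no effect and reference inhibitor for full effect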
[17] = qHTS Assay for Identification of Small Molecule Inducers of Hypoxia Response (AID 2120; active = well fitted curve in the direction sought with a large enough effect in the signal ratio, with a control signal flat, not every such curve was filed as active; the % refers to the signal ratio; also: 0% is about no effect); conditions: hypoxia response reporter cells, beta-lactamase ratio readout; series mostly up to 104 µM
Method in brief: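 Reporter induction read as the CCF4 blue/green (460nm/530nm) emission ratio after 2.5 h dye loading at room temperature. ME-180 HRE-beta-lactamase cells received titrated compounds for 17 h at 37 degrees Celsius; AC50 values derived.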

[18] = qHTS for differential inhibitors of proliferation of Plasmodium falciparum line 7G8 (AID 1815); conditions: Plasmodium falciparum 7G8 proliferation inhibition; series mostly up to 28.7 µM;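 also: potency is read from the fitted curve at half-maximal effect; parasite growth measured after three days of incubation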
[19] = qHTS Assay for Modulators of Human Peripheral Myelin Protein 22 (PMP22) Expression/Activity (AID 1967; active = well fitted curve in the direction sought with a large enough effect in the signal ratio; the % refers to the signal ratio;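 also: 0% = untreated cells and 100% end not stated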); conditions: Cell-based PMP22 reporter, dual-color luciferase ratio, 0% = compound-free control cells, mouse Pmp22 promoter in mouse Schwann cells; series mostly up to 115 µM
Method in brief: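 Quantitative HTS in a mouse Schwann cell line expressing dual click beetle luciferases: Pmp22 promoter (green) and control EF-alpha promoter (red). After 24h treatment, corrected green/red signal ratio gave %Activity relative to untreated cells.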

[20] = measured here: cell count channel max response
[21] = measured here: lipid channel max response

Sequence of Ferritin light chain (Equus caballus) (P02791 2-175 limits assumed): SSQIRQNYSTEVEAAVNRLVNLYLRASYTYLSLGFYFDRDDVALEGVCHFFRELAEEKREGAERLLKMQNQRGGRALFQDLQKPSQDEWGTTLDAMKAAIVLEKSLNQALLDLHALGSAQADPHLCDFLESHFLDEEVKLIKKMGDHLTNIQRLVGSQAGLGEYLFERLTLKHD
Sequence of DNA repair nuclease/redox regulator APEX1 (Homo sapiens) (P27695 whole entry, looked up): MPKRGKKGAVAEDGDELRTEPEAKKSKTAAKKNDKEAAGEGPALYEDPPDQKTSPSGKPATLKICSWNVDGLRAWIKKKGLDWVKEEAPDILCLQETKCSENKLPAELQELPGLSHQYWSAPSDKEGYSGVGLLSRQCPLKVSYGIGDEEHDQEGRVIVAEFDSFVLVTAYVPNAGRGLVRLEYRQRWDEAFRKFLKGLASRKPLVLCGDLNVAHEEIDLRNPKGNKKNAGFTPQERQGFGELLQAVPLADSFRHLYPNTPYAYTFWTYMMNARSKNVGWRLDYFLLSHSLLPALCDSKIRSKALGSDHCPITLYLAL
Sequence of RecQ-like DNA helicase BLM (Homo sapiens) (P54132 whole entry, looked up): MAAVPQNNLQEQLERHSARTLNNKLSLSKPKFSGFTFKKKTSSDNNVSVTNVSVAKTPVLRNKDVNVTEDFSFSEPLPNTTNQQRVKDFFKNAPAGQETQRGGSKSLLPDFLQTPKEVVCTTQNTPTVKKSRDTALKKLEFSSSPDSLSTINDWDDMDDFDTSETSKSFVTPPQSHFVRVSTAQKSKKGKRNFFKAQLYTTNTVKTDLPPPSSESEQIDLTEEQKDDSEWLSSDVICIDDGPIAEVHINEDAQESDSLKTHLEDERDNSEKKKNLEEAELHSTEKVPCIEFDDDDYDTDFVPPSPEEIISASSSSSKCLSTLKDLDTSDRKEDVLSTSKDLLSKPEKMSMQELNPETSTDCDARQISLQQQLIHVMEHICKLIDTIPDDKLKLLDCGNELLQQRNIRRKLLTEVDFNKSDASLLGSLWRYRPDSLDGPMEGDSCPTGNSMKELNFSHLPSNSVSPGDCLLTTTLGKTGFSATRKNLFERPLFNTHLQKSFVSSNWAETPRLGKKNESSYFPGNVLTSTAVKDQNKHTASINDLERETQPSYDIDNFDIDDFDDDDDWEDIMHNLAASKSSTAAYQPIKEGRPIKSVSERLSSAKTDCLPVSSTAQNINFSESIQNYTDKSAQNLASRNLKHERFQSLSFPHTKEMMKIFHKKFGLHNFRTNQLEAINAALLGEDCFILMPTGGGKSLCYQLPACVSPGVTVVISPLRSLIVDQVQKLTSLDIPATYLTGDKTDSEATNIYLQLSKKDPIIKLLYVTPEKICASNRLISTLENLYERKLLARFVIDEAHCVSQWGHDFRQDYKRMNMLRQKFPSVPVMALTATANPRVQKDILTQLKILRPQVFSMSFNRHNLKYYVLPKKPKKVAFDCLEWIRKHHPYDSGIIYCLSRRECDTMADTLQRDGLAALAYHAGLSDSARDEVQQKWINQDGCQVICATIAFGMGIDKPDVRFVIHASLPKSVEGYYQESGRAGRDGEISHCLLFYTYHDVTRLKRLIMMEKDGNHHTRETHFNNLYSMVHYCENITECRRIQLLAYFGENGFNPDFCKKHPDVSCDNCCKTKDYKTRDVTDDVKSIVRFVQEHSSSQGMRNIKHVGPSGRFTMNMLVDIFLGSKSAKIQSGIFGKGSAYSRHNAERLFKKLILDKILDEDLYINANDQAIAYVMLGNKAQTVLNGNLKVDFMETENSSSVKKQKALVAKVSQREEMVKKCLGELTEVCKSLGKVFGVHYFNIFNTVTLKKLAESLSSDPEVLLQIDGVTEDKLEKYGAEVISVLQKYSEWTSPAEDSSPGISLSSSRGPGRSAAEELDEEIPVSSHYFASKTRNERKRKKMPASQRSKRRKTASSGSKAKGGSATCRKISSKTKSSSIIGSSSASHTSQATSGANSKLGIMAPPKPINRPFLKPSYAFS
Sequence of ATP-dependent DNA helicase Q1 (Homo sapiens) (P46063 whole entry, looked up): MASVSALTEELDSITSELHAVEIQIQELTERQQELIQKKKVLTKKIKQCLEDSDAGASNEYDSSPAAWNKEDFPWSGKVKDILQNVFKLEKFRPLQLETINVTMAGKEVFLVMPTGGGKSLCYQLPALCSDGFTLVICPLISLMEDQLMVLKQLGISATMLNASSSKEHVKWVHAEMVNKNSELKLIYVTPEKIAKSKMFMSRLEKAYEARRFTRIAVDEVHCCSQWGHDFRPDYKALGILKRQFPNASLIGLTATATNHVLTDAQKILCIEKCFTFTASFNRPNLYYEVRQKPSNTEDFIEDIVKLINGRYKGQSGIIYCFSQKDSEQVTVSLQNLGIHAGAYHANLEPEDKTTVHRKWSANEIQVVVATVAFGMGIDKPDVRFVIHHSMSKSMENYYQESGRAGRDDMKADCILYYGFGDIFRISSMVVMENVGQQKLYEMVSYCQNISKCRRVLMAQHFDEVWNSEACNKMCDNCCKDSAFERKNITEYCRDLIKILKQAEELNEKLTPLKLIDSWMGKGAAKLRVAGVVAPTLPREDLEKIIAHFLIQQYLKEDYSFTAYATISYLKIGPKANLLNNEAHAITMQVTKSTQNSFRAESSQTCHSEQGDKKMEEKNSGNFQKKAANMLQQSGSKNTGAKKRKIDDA

O=C(CCc1ccc(O)cc1)c1c(O)cc(O)cc1O
inactive: activity change, negative = inhibition ([1]; at 57.5 µM (top of the series)) 10.4% | Potency [2] | Potency [3] | outcome [4] | Potency [6] | Potency [8] | Potency [9] | Potency [10] | Potency [11] | Potency [12] | Potency [13]
5.8%: max response [1, 20]
active: Potency [5] 11.2 µM | Potency [7] 14.1 µM
18.1%: max response [1, 21]

Nc1cc(C(Cl)=C(Cl)Cl)c(S(N)(=O)=O)cc1S(N)(=O)=O
6.94% and 7.19%: max response [1, 20]
2.6% and 13.2%: max response [1, 21]
inactive: activity change, negative = inhibition ([1]; at 25.7 µM (top of the series)) -3.67% | activity change, negative = inhibition ([1]; at 57.5 µM (top of the series)) 2.69%

O=C(O)c1cc(=O)c2c(OCC(O)COc3cccc4oc(C(=O)O)cc(=O)c34)cccc2o1
9.46% and 18.8%: max response [1, 20]
inactive: activity change, negative = inhibition ([1]; at 25.7 µM (top of the series)) -2.11% | activity change, negative = inhibition ([1]; at 57.5 µM (top of the series)) 11.5%
8.64% and 34.9%: max response [1, 21]

O=c1cc(N2CCOCC2)oc2c(-c3ccccc3)cccc12
active: Potency [11] 3.69 µM | Potency [12] 9.27 µM | Potency [13] 0.414 µM
inactive: Potency [2] | Potency [3] | outcome [4] | Potency [14] | Potency [6] | Potency [15] | Potency [16] | Potency [8] | Potency [9]

CCOC(=O)C(C)Oc1cccc2c(=O)n(CC(=O)Nc3ccc4c(c3)OCCO4)ccc12 (stereo not drawn)
inactive: Potency [11] | Potency [12] | Potency [13]

Cc1nc2n(c(=O)c1CCN1CCC(c3noc4cc(F)ccc34)CC1)CCCC2
inactive: Potency [2] | Potency [3] | outcome [4] | Potency [8] | Potency [9] | Potency [10]

c1ccc2[nH]c(-c3cscn3)nc2c1
inactive: outcome [17]

COc1ccccc1N1CCN(CCN(C(=O)C2CCCCC2)c2ccccn2)CC1
active: Potency [18] 2.24 µM | Potency [7] 7.94 µM | Potency [16] 11.2 µM
inactive: Potency [2] | Potency [3] | Potency [8] | Potency [9] | Potency [11] | Potency [12] | Potency [13]

Nc1nc(N)c(N=O)c(OCC2CCCCC2)n1
active: Potency [11] 14.7 µM | Potency [12] 14.7 µM

O=C1c2ccccc2-c2n[nH]c3cccc1c23
active: Potency [18] 10 µM | Potency [14] 12.6 µM | Potency [7] 7.94 µM
inactive: activity change, negative = inhibition ([1]; at 57.5 µM (top of the series)) 2.36% | Potency [3] | Potency [9] | Potency [10] | Potency [11] | Potency [12] | Potency [13]
-6.85%: max response [1, 20]
-4.08%: max response [1, 21]

COc1cc2nc(N3CCN(C(=O)C4CCCO4)CC3)nc(N)c2cc1OC (stereo not drawn)
-1.5%: max response [1, 20]
-3.7%: max response [1, 21]
inactive: activity change, negative = inhibition ([1]; at 57.5 µM (top of the series)) 0.288% | Potency [2] | Potency [3] | Potency [15] | outcome [19] | Potency [8] | Potency [9] | Potency [10] | Potency [11] | Potency [12] | Potency [13]
active: Potency [7] 11.2 µM
